According to PubChem BioAssay (NCATS):
Inconclusive results are not listed. Where a call stands in place of a potency, no number is given. Active and inactive are the calls of the source. Calls come from the whole dose curve; as a rule, active = well fitted curve in the direction sought with a large enough effect; inconclusive = small, poorly fitted or top-dose-only effect, or another doubt; inactive = no such curve, though single readings can be large; an effect the other way counts as inactive or inconclusive.

What was measured:
[1] = qHTS of pediatric cancer cell lines to identify multiple opportunities for drug repurposing: Primary screen for TC32 cells (AID 1347089); note: nearly all actives have a fitted effect of over 60% in size
How it was run: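 In the primary qHTS, MIPE compounds were tested at 11 concentrations (0.78 nM to 46 µM) and NPC compounds at 8 (0.59 nM to 46 µM) on TC32 cells for 48 h. CellTiter-Glo luminescence gave viability.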

[2] = qHTS of pediatric cancer cell lines to identify multiple opportunities for drug repurposing: Primary screen for DAOY cells (AID 1347090); note: series mostly up to about 46 µM; nearly all actives have a fitted effect of over 55% in size
How it was run: (§1)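 Viability measured as metabolically active cells via CellTiter-Glo luminescence following 48 hours of compound exposure, 11-point dilutions in confirmatory testing. 500-1,000 cells/well plated 5 hours before dosing; controls were DMSO and 2.3 µM bortezomib.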

[3] = qHTS of pediatric cancer cell lines to identify multiple opportunities for drug repurposing: Primary screen for SJ-GBM2 cells (AID 1347091)
How it was run: as §1

[4] = qHTS of pediatric cancer cell lines to identify multiple opportunities for drug repurposing: Primary screen for A673 cells (AID 1347092); note: nearly all actives have a fitted effect of over 45% in size
How it was run: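 48 h compound exposure, A673, 500-1,000 cells/well, 37 degrees C/5% CO2. MIPE: 11-point, 0.78 nM-46 µM; NPC: 8-point, 0.59 nM-46 µM (final). Readout CellTiter-Glo luminescence after 15 min RT.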

[5] = qHTS of pediatric cancer cell lines to identify multiple opportunities for drug repurposing: Primary screen for BT-37 cells (AID 1347094); note: series mostly up to about 57 µM
How it was run: (§2)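 Plated cells (500-1,000 per well, growth media) were allowed to settle for 5 hours, treated with compound dilutions for 48 hours, then lysed with CellTiter-Glo for 15 min at room temperature before luminescence reading.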

[6] = qHTS of pediatric cancer cell lines to identify multiple opportunities for drug repurposing: Primary screen for NB-EBc1 cells (AID 1347095)
How it was run: as §2

[7] = qHTS of pediatric cancer cell lines to identify multiple opportunities for drug repurposing: Primary screen for U-2 OS cells (AID 1347096); note: nearly all actives have a fitted effect of over 50% in size
How it was run: (§3)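 Viability after 48 h compound treatment at 37C, 500-1,000 cells/well, read as ATP luminescence with CellTiter-Glo. Primary screens used 11-point (MIPE, 0.78 nM-46 µM) or 8-point (NPC, 0.59 nM-46 µM) final concentrations; follow-up screens used 11-point dilutions.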

[8] = qHTS of pediatric cancer cell lines to identify multiple opportunities for drug repurposing: Primary screen for Saos-2 cells (AID 1347097); note: nearly all actives have a fitted effect of over 40% in size
How it was run: as §2

[9] = qHTS of pediatric cancer cell lines to identify multiple opportunities for drug repurposing: Primary screen for SK-N-SH cells (AID 1347098);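 note: DMSO served as neutral control and bortezomib at 2.3 µM as positive control; nearly all actives have a fitted effect of over 65% in size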
How it was run: (§4)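 Cells (500-1,000/well) rested 5 h, then received compounds for 48 h; metabolically active cells were measured by CellTiter-Glo luminescence. Final concentrations spanned up to 46 µM (MIPE, 11-point) or 0.59 nM-46 µM (NPC, 8-point) in primary screens, 11-point in follow-ups.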

[10] = qHTS of pediatric cancer cell lines to identify multiple opportunities for drug repurposing: Primary screen for NB1643 cells (AID 1347099); note: nearly all actives have a fitted effect of over 50% in size
How it was run: as §2

[11] = qHTS of pediatric cancer cell lines to identify multiple opportunities for drug repurposing: Primary screen for LAN-5 cells (AID 1347100)
How it was run: as §3

[12] = qHTS of pediatric cancer cell lines to identify multiple opportunities for drug repurposing: Primary screen for BT-12 cells (AID 1347101); note: nearly all actives have a fitted effect of over 25% in size; note: potency is the fitted concentration of half-maximal effect
How it was run: as §4

[13] = qHTS of pediatric cancer cell lines to identify multiple opportunities for drug repurposing: Primary screen for Rh18 cells (AID 1347102); note: nearly all actives have a fitted effect of over 65% in size
How it was run: as §3

[14] = qHTS of pediatric cancer cell lines to identify multiple opportunities for drug repurposing: Primary screen for MG 63 (6-TG R) cells (AID 1347105); note: nearly all actives have a fitted effect of over 50% in size
How it was run: as §2

[15] = qHTS of pediatric cancer cell lines to identify multiple opportunities for drug repurposing: Primary screen for control Hh wild type fibroblast cells (AID 1347106);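 note: series mostly up to about 46 µM; a drop in luminescence marks cytotoxicity and a rise apparent proliferation; nearly all actives have a fitted effect of over 55% in size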
How it was run: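 Cells (500-1,000/well) in growth media were settled 5 h at 37 degrees C, then given compounds for 48 h. Viability was read as CellTiter-Glo luminescence. Primary runs used MIPE at 11 points (0.78 nM-46 µM) and NPC at 8 points (0.59 nM-46 µM); follow-ups used 11 points.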

[16] = qHTS of pediatric cancer cell lines to identify multiple opportunities for drug repurposing: Primary screen for SK-N-MC cells (AID 1347093); note: potency is the fitted concentration of half-maximal effect
How it was run: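 Metabolically active cells were quantified by ATP-dependent luminescence (CellTiter-Glo, 15 min at room temperature) following 48 h treatment. Cells had been plated at 500-1,000 per well and settled for 5 h beforehand.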

[17] = qHTS of pediatric cancer cell lines to identify multiple opportunities for drug repurposing: Primary screen for OHS-50 cells (AID 1347103); note: nearly all actives have a fitted effect of over 40% in size; note: potency is the fitted concentration of half-maximal effect
How it was run: as §4

[18] = qHTS of pediatric cancer cell lines to identify multiple opportunities for drug repurposing: Primary screen for RD cells (AID 1347104); note: nearly all actives have a fitted effect of over 55% in size
How it was run: as §2

Row | SMILES | Potency [1] | Potency [2] | Potency [3] | Potency [4] | Potency [5] | Potency [6] | Potency [7] | Potency [8] | Potency [9] | Potency [10] | Potency [11] | Potency [12] | Potency [13] | Potency [14] | outcome [15] | Potency [16] | Potency [17] | Potency [18]
1 | CN(C)CCN(Cc1ccccc1)c1ccccn1 | inactive | inactive | inactive | inactive | inactive | inactive | inactive | inactive | inactive | inactive | inactive | inactive | inactive | inactive | inactive | – | – | –
2 | CC(=O)NC(Cc1ccccc1)C(=O)O (centres undefined) | inactive | inactive | inactive | inactive | inactive | inactive | inactive | – | inactive | inactive | inactive | inactive | inactive | – | inactive | inactive | inactive | inactive
3 | O=S(=O)(O)c1cc(I)c(O)c2ncccc12 | inactive | inactive | inactive | inactive | inactive | inactive | inactive | inactive | inactive | inactive | inactive | inactive | – | inactive | inactive | – | inactive | –
4 | COc1cc(C)c(Cc2cnc(N)nc2N)cc1OC | inactive | inactive | inactive | inactive | inactive | inactive | inactive | – | inactive | – | inactive | inactive | inactive | inactive | inactive | 11900 nM (active) | inactive | inactive
5 | COc1ccc2c(c1)C(=O)N(CCc1ccc(S(=O)(=O)NC(=O)NC3CCCCC3)cc1)C(=O)C2(C)C | inactive | inactive | inactive | inactive | inactive | inactive | inactive | inactive | inactive | inactive | inactive | inactive | inactive | inactive | inactive | – | inactive | inactive
6 | O=C(O)c1ccccc1-c1ccc(C(F)(F)F)cc1 | inactive | inactive | inactive | inactive | inactive | inactive | inactive | inactive | inactive | inactive | inactive | inactive | – | inactive | inactive | – | inactive | inactive
7 | CC(O)CN(CCN(CC(C)O)CC(C)O)CC(C)O (centres undefined) | inactive | inactive | inactive | inactive | inactive | inactive | inactive | inactive | inactive | inactive | inactive | inactive | inactive | inactive | inactive | – | inactive | inactive
8 | O=c1[nH]cnc2c1ncn2[C@@H]1O[C@H](CO)[C@@H](O)[C@H]1O | inactive | inactive | – | inactive | inactive | inactive | inactive | inactive | inactive | inactive | inactive | inactive | inactive | inactive | inactive | inactive | inactive | inactive
9 | OC[C@H]1O[C@@H](O[C@@H]2[C@@H](CO)O[C@](O)(CO)[C@H]2O)[C@H](O)[C@@H](O)[C@H]1O | inactive | inactive | inactive | inactive | inactive | inactive | inactive | inactive | inactive | – | inactive | inactive | inactive | inactive | inactive | – | inactive | –
10 | CCOc1nc2cccc(C(=O)O)c2n1Cc1ccc(-c2ccccc2-c2nn[nH]n2)cc1 | inactive | inactive | inactive | inactive | inactive | inactive | inactive | inactive | inactive | – | inactive | inactive | inactive | inactive | inactive | – | inactive | inactive
11 | CCCCN(CCCC)CCCOC(=O)c1ccc(N)cc1 | inactive | inactive | – | inactive | inactive | inactive | inactive | inactive | inactive | inactive | inactive | inactive | – | inactive | inactive | inactive | inactive | –
12 | O=c1cc(CO)occ1O | inactive | inactive | – | inactive | inactive | inactive | inactive | inactive | inactive | inactive | inactive | inactive | inactive | inactive | inactive | inactive | inactive | inactive
13 | O=C(O)CN1C(=O)c2cccc3cccc(c23)C1=O | inactive | inactive | inactive | – | – | inactive | inactive | – | inactive | inactive | inactive | 1 nM (active) | – | inactive | inactive | – | 1 nM (active) | –
